# Shn3 3UTR inh – Schnurri-3 reporter inhibition in Clone20 osteoblasts; Clone20 osteoblast Shn3 3'UTR firefly luciferase, 24 h; actives 0.52% (n = 360,000); AID 588674; inhibition, % at 12.5 µM;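 active means mean inhibition of at least 75% with every replicate also reaching 75%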;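 further: 0% = median of neutral control wells and 100% = pilot-screen positive control compound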
# CSC inhib – cancer stem cell inhibition; cancer stem cell-like cells viability, luminescence; AID 2717; actives 1.1% (n = 300,000); inhibition, % at 7.5 µM; in the data active means inhibition above about 75%; tested in HMLE shEcad cells
# Gli-Sufu block – Gli-Sufu pathway antagonism; inhibition, % at 5 µM; Sufu-KO-LIGHT fibroblasts, Gli luciferase reporter luminescence; AID 588413; actives 0.74% (n = 340,000);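 active means inhibition above about 55%, limit read from the data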;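 further: 0% = DMSO-treated cells and 100% = wells with medium but no cells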
# PAX8 reporter – lowers PAX8-driven luciferase in RMG-I cells; RMG-I TPO-luciferase reporter, SteadyGlo, 24 h; actives 1.2% (n = 360,000); inhibition, % at 12.6 µM;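 active means mean replicate inhibition at least 60% with every replicate also reaching 60%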;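 further: luciferase light reporting Pax8 driven TPO promoter activity; plate controls were median of neutral control wells for no effect and mitoxantrone controls for full effect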
# Beta cell apopt – blocks beta cell apoptosis; INS-1E cytokine-induced death, ATP luminescence, 48 h; percent of positive-control rescue, neutral wells zero; protection from apoptosis, % (concentration not given with the values); actives 0.8% (n = 300,000); AID 435005;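 active means Every replicate reaches about 75%, or at least half do and their mean reaches it too, limit read from the data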;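 further: 0% = cytokine-treated negative control wells and 100% = positive control rescue; higher means more ATP so stronger rescue from cytokine killing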
# Mdm2 MdmX PPI – human Mdm2/MdmX binding inhibition; SaOS-2 split-luciferase Mdm2/MdmX complementation, luminescence; inhibition, % at 8 µM; actives 3% (n = 330,000);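 active means inhibition of at least 50% at 8 µM in the primary screen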
# * = called active by the depositor; / = no result shown; ! = a repeat was not active. This is a sample that favours compounds with a hit; in the whole collection about 4% have one here.
SMILES,Shn3 3UTR inh,CSC inhib,Gli-Sufu block,PAX8 reporter,Beta cell apopt,Mdm2 MdmX PPI
COc1ccc(-c2cc3nc(-c4ccccc4)cc(N4CCCC(O)C4)n3n2)cc1 (stereo not drawn),4.9,93.5*,16.1,10.1,18.4,34.8
O=C(CC1CC2CCC1C2)NCCc1ccc(Cl)cc1 (stereo not drawn),0.6,-4.1,9.4,6.3,84.9*,5.8
C[C@@H]1CCCCO[C@H](CN(C)Cc2ccc(Cl)c(Cl)c2)[C@H](C)CN([C@@H](C)CO)C(=O)c2cc(NS(=O)(=O)c3ccc(Cl)cc3)ccc2O1,/,/,/,95.4*,/,/
S=c1nc[nH]c2nc[nH]c12,42.4,84.3*,1.0,74.9*!,-1.9,29.2
C[C@@H]1CCCCO[C@H](CN(C)C(=O)NC2CCCCC2)[C@H](C)CN([C@@H](C)CO)C(=O)c2cc(NC(=O)Nc3ccc(C(F)(F)F)cc3)ccc2O1,/,/,/,71.4*,/,/
O=[N+]([O-])c1cc(-c2cnc3ccccc3n2)ccc1Oc1ccc(Cl)cc1,-29.6,76.7*,5.4,-18.5,4.7,6.6
COc1ccc(-c2ccc(OC)cc2)cc1,-111.1,-12.8,-34.1,/,-1.8,-8.8
COC(=O)c1ccc(OC(=O)CS(=O)c2ccccc2[N+](=O)[O-])cc1 (stereo not drawn),-8.6,-3.0,-0.6,24.0,-7.7,-32.1
Cn1ccnc1SCc1nc2c(cnn2-c2ccccc2)c(=O)[nH]1,-22.4,-0.6,5.0,139.8*,-2.4,-3.4
Cc1cc(C(=O)Nc2ccc3c(c2)C(=O)N(C)[C@H]2CC[C@H](CC(=O)NCc4ccc(-c5ccccc5)cc4)O[C@H]2CO3)no1,/,/,/,46.6,/,/
COc1ccc(NC(=O)Nc2ccc3c(c2)[C@@H]2C[C@H](CC(=O)NCc4ccc5c(c4)OCO5)O[C@@H](CO)[C@@H]2O3)cc1,/,/,/,-12.2,/,/
CCN(CC)c1ccc(N=Cc2ccccc2[N+](=O)[O-])cc1,0.1,-3.1,-0.3,-22.9,99.5*,19.6
O=C(Nc1cccc(Br)c1)c1ccc2c(c1)SC1=NS(=O)(=O)CCN12,40.6,14.9,28.9,88.3*,11.2,10.7
O=C(NCc1ccc(F)cc1F)[C@@H]1CCCN1C(=O)[C@@H]1CCCN1,/,/,/,79.7*,/,/
C[C@@H]1CN([C@@H](C)CO)C(=O)c2cc(NC(=O)Nc3ccccc3)ccc2O[C@@H](C)CCCCO[C@H]1CN(C)C(=O)CCC(F)(F)F,/,/,/,-22.4,/,/
C[C@H](NC(=O)C[C@H]1CC[C@@H](NC(=O)CN2CCOCC2)[C@H](CO)O1)c1ccccc1,/,/,/,-21.6,/,/
CCCC(=O)Nc1ccc2c(c1)C(=O)N(C)[C@@H]1CC[C@@H](CC(=O)Nc3cn(C)nc3C)O[C@H]1CO2,/,/,/,0.9,/,/
COc1ccc(CN2CCc3ccccc3C2)c(OC)c1,7.1,-7.7,13.3,1.6,-1.4,-2.7
COc1ccc(NC(=O)c2cc3ccccc3cc2O)cc1,-88.9,86.5*,-4.8,-54.2,-10.5,-56.9
COc1cc(/C=N/NC(N)=S)cc(Br)c1OCc1ccccc1F,27.0,-30.3,32.5,70.5*,22.3,44.1
CO[C@H]1CN(C)C(=O)c2ccc(NS(=O)(=O)c3ccccc3)cc2OC[C@H](C)N(Cc2cccnc2)C[C@@H]1C,/,/,/,-0.9,/,/
Cc1ccc(NC(=O)c2cc3ccccc3cc2O)cc1,-64.4,25.8,-64.9,-135.6,8.5,-32.6
CCC(=O)N1CC2(C1)[C@H](c1ccc(-c3cccc(OC)c3)cc1)[C@@H](CO)N2C(C)=O,/,/,/,5.8,/,/
CCOC(=O)/C=C1/N(C)c2ccccc2C1(C)C,-8.9,-10.8,-3.3,0.9,-2.5,-11.4
CN1C(=O)c2cc(NC(=O)c3ccc(F)cc3)ccc2OC[C@H]2O[C@H](CC(=O)NCC3CC3)CC[C@@H]21,/,/,/,10.5,/,/
SMILES,Shn3 3UTR inh,CSC inhib,Gli-Sufu block,PAX8 reporter,Beta cell apopt,Mdm2 MdmX PPI
C[C@@]12CCC=C[C@H]1[C@H](c1ccoc1)N(Cc1ccccc1)C2=O,-1.8,8.8,-12.4,-4.8,-4.5,15.2
COc1ccc(C(=O)CSc2nnc(CN3CCCCC3)n2-c2ccc(Cl)cc2)cc1OC,12.1,140.1*,8.5,-18.6,-18.7,-27.2
CCC(CC)c1nnc(NC(=O)CCS(=O)(=O)Cc2ccccc2)s1,-38.3,-7.2,0.8,61.6*,/,34.6
CCC(C)NCC(=O)Nc1cc(S(=O)(=O)N(CC)c2ccccc2)ccc1Cl (stereo not drawn),2.9,0.7,10.0,-0.4,4.4,38.4
COc1ccc(NC(=O)Nc2ccc3c(c2)[C@H]2C[C@H](CC(=O)NCc4ccccn4)O[C@H](CO)[C@H]2O3)cc1,/,/,/,-3.3,/,/
C[C@@H]1CCCCO[C@H](CN(C)Cc2ccc(Cl)c(Cl)c2)[C@@H](C)CN([C@@H](C)CO)C(=O)c2cc(NS(=O)(=O)c3ccc(Cl)cc3)ccc2O1,/,/,/,79.9*,/,/
O=C(Nc1ccncc1)c1cc(-c2ccccn2)nc2ccccc12,3.1,-4.7,3.2,25.1,1.4,9.5
Cc1ccc(S(=O)(=O)N(C)C[C@@H]2OCCCC[C@H](C)Oc3ccc(N(C)C)cc3C(=O)N([C@@H](C)CO)C[C@@H]2C)cc1,/,/,/,72.9*,/,/
C[C@@H]1CN([C@@H](C)CO)C(=O)c2cccc(NS(=O)(=O)c3ccc(F)cc3)c2O[C@@H]1CN(C)C,/,/,/,-3.8,/,/
O=C(Nc1ccc(C(F)(F)F)cc1)Nc1ccc2c(c1)[C@H]1C[C@H](CC(=O)N3CCc4ccccc4C3)O[C@H](CO)[C@H]1O2,/,/,/,82.4*,/,/
CCC(=O)NC(=S)Nc1cccc(Cl)c1N1CCCCC1,-3.4,85.4*,5.3,/,7.2,16.9
CCOC(=O)COc1ccc2c3c(c(=O)oc2c1C)CCC3,-16.9,-4.0,10.8,/,0.3,1.4
O=C(/C=C/c1ccncc1)c1ccc(NC(=O)c2ccccc2F)cc1,89.5*,80.2*,-13.1,/,-1.3,/
Cc1cc(C)n2nc(C(=O)N/N=C/c3cccc(Cl)c3)nc2n1,12.1,10.6,0.5,-4.3,5.9,-4.6
CC(=O)c1cnc(Nc2cccc(Cl)c2Cl)s1,-52.6,0.6,-46.2,-128.6,1.0,-5.3
O=C(C[C@H]1C[C@@H]2c3cc(NC(=O)Nc4ccc(C(F)(F)F)cc4)ccc3O[C@@H]2[C@@H](CO)O1)NCc1ccc(Cl)cc1,/,/,/,88.7*,/,/
O=S(=O)(N[C@H]1CC[C@H](CCn2cc(C3(O)CCCC3)nn2)O[C@@H]1CO)c1ccc(Cl)cc1,/,/,/,12.4,/,/
O=C(C[C@H]1C[C@@H]2c3cc(NS(=O)(=O)c4ccc(F)cc4)ccc3O[C@@H]2[C@@H](CO)O1)NCc1ccccc1,/,/,/,20.0,/,/
Cc1nnc2ccc(-c3ccc(NS(=O)(=O)c4ccc(F)cc4F)cc3)nn12,0.9,7.0,2.2,-17.7,-0.9,17.8
